Source: PubChem BioAssay
Sm TGR block: inhibitors of Schistosoma mansoni thioredoxin glutathione reductase; Q962Y6; purified TGR, DTNB reduction, TNB absorbance 405 nm; Potency, µM (top dose mostly 114 µM), usual class: inhibitors; actives 3% (n = 360,000); AID 485364; also: nearly all actives have a fitted effect of over 60% in size
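First, TGR (20 nM dispensed) and NADPH were mixed with compound. Second, a 15 min room-temperature incubation followed. Third, further NADPH and then DTNB were added to start the reaction. Finally, TNB absorbance was monitored kinetically.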
Shiga inhibitor: inhibitors of Shiga toxin in Vero cells. Vero cells, Shiga toxin protein synthesis inhibition reporter. inhibition, % at 38.7 µM. actives 9.2% (n = 290,000); in the data active = inhibition mostly above about 28%, no sharp cut-off; inactive = mostly below about 43%
Pf growth 96h: P. falciparum growth inhibition at 96 hour, primary screen for plastid delayed-death inhibitors. actives 6.9% (n = 320,000). Potency, µM (highest dose often 28.7 µM), actives largely listed as inhibitors. P. falciparum luciferase reporter growth, 96 h
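Cell-based qHTS: luciferase-tagged P. falciparum in erythrocytes (2% hematocrit, 0.05% parasitemia final) incubated with compounds for 96 hours, 37 C, 5% CO2; luciferase detection reagent then added and luminescence measured.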
Pf growth 48h: inhibits P. falciparum growth in the first generation, 48 h; actives 5.9% (n = 310,000); Potency, µM (series often up to 28.7 µM), actives largely listed as inhibitors; P. falciparum luciferase growth in erythrocytes, 48 h
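Firefly luciferase activity from engineered P. falciparum reports growth; inhibitors lower the luminescent signal. Cultures contained 2% hematocrit erythrocytes at 0.1% final parasitemia.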
NS1 function inh: blocks influenza NS1 protein function; AID 2326; actives 0.4% (n = 270,000); Potency, µM (doses to about 46.1 µM); calls by dose curve; also: actives are rising curves; nearly all actives have a fitted effect of over 50% in size
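S. cerevisiae expressing influenza A NS1, grown in glucose, washed, then diluted 1:100 into pH 6.0 -URA galactose medium with 23 nl compound. Growth recovery read as OD600; NS1-free strain serves as control.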
Cycloheximide cs: counter-screen for Shiga toxin inhibitors: cycloheximide protein synthesis inhibition. max response, %. cell reporter, cycloheximide protein synthesis inhibition counterscreen. actives 12% (n = 300,000); in the data active = max response mostly above about 13%, no sharp cut-off; inactive = mostly below about 14%; also: read at 38.3 µM for the half of the compounds with a filed dose
Numbers stand for hits; – = inactive; ? = inconclusive; · = no result given; + = active, no number; [ ] = dose if it differs, or a comment. Shown are actives, neighbours in structure and some others; about 21% of the full set was active somewhere. Unless noted, calls follow the shape of the dose curve; as a rule, active = well fitted curve in the direction sought with a large enough effect; inconclusive = small, poorly fitted or top-dose-only effect, or another doubt; inactive = no such curve, though single readings can be large; an effect the other way counts as inactive or inconclusive.

SMILES	Sm TGR block	Shiga inhibitor	Pf growth 96h	Pf growth 48h	NS1 function inh	Cycloheximide cs
COc1cccc(-c2cc(C(=O)N3CCN(S(=O)(=O)c4ccc(Br)cc4)CC3)[nH]n2)c1	–	–	13µM	–	–	–
COC(=O)c1cccc(NC(=O)c2onc3c2CCCC3)c1	–	+	–	–	–	99.1
CC(=O)c1ccc(-c2ccc(C(=O)N3CCCc4ccccc43)o2)cc1	?	–	–	–	·	27.0
O=C(NCCC1=CCCCC1)C(c1ccccc1)c1ccccc1	–	–	?	?	–	–
CCCc1cc(C(=O)NCc2ccccc2)no1	–	59	–	–	–	27
CC(C)CCNC(=S)Nc1ccccn1	45µM	–	–	–	–	–
Cc1ccc(C(=O)N/N=C\c2ccc([N+](=O)[O-])s2)cn1	?	–	0.33µM	4.1µM	–	–
Cc1ccc(NC(=O)Cc2noc3ccccc23)cc1	–	68.4	–	–	–	45.8
COc1ccc(C(=O)CSc2nnc(CNc3ccc(F)cc3)o2)cc1	–	–	–	–	·	–
COc1cc2ncnc(Nc3ccc(Cl)cc3F)c2cc1OC	·	–	·	·	·	–
CCOc1ccc(NC(=O)CSc2nc3ccccc3c(=O)n2CCCC(=O)NCCCN2CCCC2=O)cc1	–	–	–	?	·	–
C=CCc1cccc(/C=N/NC(=O)C(C)Nc2ccc(C)cc2)c1O (centres undefined)	–	–	12µM	?	–	–
CCOC(=O)c1cnc2c(Cl)cc(Cl)cc2c1NCCCN1CCOCC1	12.6µM	·	–	?	–	–
CCOC(=O)C1=C(C)N(c2ccccc2)C(=O)C1CC(=O)O (centres undefined)	?	–	12µM	–	–	–
Cc1cc(Nc2ccc(C)c(Cl)c2)n2nc(-c3ccccc3)nc2n1	–	·	·	·	·	·
O=C(OCCN=C1NS(=O)(=O)c2ccccc21)c1ccco1	–	–	–	–	·	–
Clc1ccc(/C=N/Nc2nnc(-c3ncc[nH]3)c3ccccc23)cc1	–	112	–	–	–	34
FC(F)(F)c1cccc(N2CCN(Cc3cccnc3)CC2)c1	–	–	4.7µM	?	–	–
Nc1c(S(N)(=O)=O)cc(S(N)(=O)=O)cc1S(N)(=O)=O	·	·	·	·	–	·
O=C1NC2(CCCCCC2)C(=O)N1Cc1c(F)cccc1Cl	–	–	–	·	–	–
CN1CCc2nc3sc(C(=O)Nc4ccccc4C(F)(F)F)c(N)c3cc2C1	–	·	·	·	·	·
Cc1ccc(-n2nnnc2SCC(=O)Nc2ccc3c(c2)OCCO3)cc1C	–	–	?	–	–	–
Cc1ccc(-n2nc3c(=O)n(CC(=O)NC4CCCCC4)nc(C)c3c2C)cc1	–	–	?	–	–	–
COc1ccc(CN2CCN(Cc3ccco3)CC2)c(OC)c1	–	–	–	·	?	–
CCOc1ccccc1NC(=O)CSC1=Nc2ccccc2C2=NC(CC(=O)NCc3ccc4c(c3)OCO4)C(=O)N12 (centres undefined)	–	·	·	·	·	·
SMILES	Sm TGR block	Shiga inhibitor	Pf growth 96h	Pf growth 48h	NS1 function inh	Cycloheximide cs
Oc1c(Cl)cc(Cl)cc1/C=N/c1nccs1	6.31µM	–	·	–	–	–
COc1cc(NS(=O)(=O)c2ccc(NC(=S)NC(=O)c3sc4cc(F)ccc4c3Cl)cc2)nc(OC)n1	–	–	?	–	–	–
Cc1ccccc1NC(=O)CCc1c(C)nn(-c2ccc(N3CCCCC3)nn2)c1C	–	–	–	?	–	–
COc1ccc(-c2cc3c(=O)n(CC(=O)NCCCN4CCN(Cc5ccccc5)CC4)ncn3n2)cc1	–	–	–	–	–	28
CCOC(=O)c1oc2ccc(CNC(C)(C)C)c(Cl)c2c1C	–	27.3	?	–	–	16.0
O=C1c2ccccc2C(=O)N1Cc1nc2ccccc2c(=O)n1CCCN1CCOCC1	35µM	–	–	–	–	–
CCN(CC)C(=O)CSc1nc2cc3c(cc2c(=O)n1CCCC(=O)NCc1ccc(OC)cc1)OCO3	–	–	–	–	·	–
COc1cccc(C2c3[nH]c4ccccc4c3C[C@H]3C(=O)N(c4ccccc4C(=O)N4CCC(C(=O)O)CC4)C(=O)N23)c1 (some centres undefined)	–	–	?	?	–	–
CC(OC(=O)c1ccc(Br)o1)C(=O)Nc1ccc2c(c1)OCCO2 (centres undefined)	–	·	–	–	·	·
CCN1CCN(/C=N/c2nc3c(s2)CCCC3)CC1	–[11.4 µM]	–	–	·	–	19
Cc1ccc2[nH]c(=O)c(C3C(C#N)=C(N)Oc4c3ccc3cccnc43)cc2c1 (centres undefined)	15.8µM	–	·	?	–	–
CCC(C)n1c(=O)c(C(=O)Nc2ccccc2S(N)(=O)=O)c(O)c2ccccc21 (centres undefined)	–	–	9.28µM	–	–	–
COc1ccc(N(C(=O)Cn2cnc3ccccc32)C(C(=O)NC2CCCCC2)c2ccccc2)cc1 (centres undefined)	–	–	?	13.1µM	–	–
CC1CCCN(S(=O)(=O)c2ccc(NC(=O)C3CCN(C(=O)C(C)(C)C)CC3)cc2)C1 (centres undefined)	–	·	6.6µM	5.2µM	·	·
Cc1cccc(NC(=O)C2CCN(S(=O)(=O)c3ccc4c(c3)CCCN4C(=O)C3CCC3)CC2)c1	–	·	·	·	·	·
COc1cc2c(cc1OC)C(=S)NC(C)(C)C2	–	–	?	·	–	–
Cc1c(N2C(=O)C(=O)/C(=C(/O)c3ccc(Cl)cc3)C2c2ccccc2)c(=O)n(-c2ccccc2)n1C (centres undefined)	–	–	–	–	–	–
Cc1ccc(C)c(/C(=N\N=C(N)N)C2CC2)c1	·	·	·	·	–	·
CCOc1cc2sc(N3CCC(C(=O)Nc4cc(C)cc(C)c4)CC3)nc2cc1Br	–	·	·	·	·	·
CCOC(=O)CNC(=O)CSc1nnc(-c2ccccc2)n1Cc1ccco1	20µM	–	12µM	–	–	–
CCOc1ccc(C2C(C(N)=O)=C(C)Nc3nc(SCc4ccccc4F)nn32)cc1 (centres undefined)	–	·	·	·	·	·
O=C(O)CCCC(=O)Nc1cccc(-c2nc3ccccc3[nH]2)c1	–	–	–	–	–	–
O=C(COC(=O)[C@H](Cc1ccccc1)NC(=O)c1cccs1)NC1CCCCC1	–	–	–	–	–	–
CNC(=O)c1cccc(NC(=O)c2cc(-c3ccccc3)nc3c2cnn3C(C)C)c1	–	·	?	4.65µM	·	·
FC(F)(F)c1cccc(N2Cc3ccccc3C2)c1	–	37	–	13µM	–	20
COc1cc(/C=C(\C#N)c2nc3ccccc3[nH]2)ccc1Oc1ccc([N+](=O)[O-])cn1	–	–	4.15µM	5.86µM	–	23.5
O=C(Nc1nc2ccsc2c(=O)s1)C1CCC1	–	55.0	–	–	–	40.7
CCc1ccc2nc(N3C(=O)C(O)=C(C(=O)c4ccco4)C3c3cccs3)sc2c1 (centres undefined)	–	59	–	–	–	29
CCNC(=O)COC(=O)c1[nH]c(C)c(C(=O)OC)c1C	–	71	–	–	·	43
